Screening data from PubChem.
Shown are actives, neighbours in structure and some others; about 19% of the full set was active somewhere.
DT40 TDP1 no CPT = qHTS for Inhibitors of human tyrosyl-DNA phosphodiesterase 1 (TDP1): qHTS in cells in absence of CPT; DT40 Tdp1-/- hTDP1 cells, no CPT, ATP luminescence, 48 h; Potency, µM (top dose mostly 46.2 µM), hits mostly inhibitors; hit rate 15% among 420,000; note: nearly all actives have a fitted effect of over 55% in size
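Seeded 400 DT40-hTDP1 cells/well (vehicle DMSO, no 20 nM CPT); pinned compounds; ≥48 hr at 37 °C; CellTiter-Glo luminescence as viability measure.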
DT40 TDP1 CPT = DT40-hTDP1 cell growth loss with CPT; chicken DT40 Tdp1-/-;hTDP1 cells + 20 nM CPT, ATP luminescence, 48 h; Potency, µM (titrated, usually from 46.2 µM), hits mostly inhibitors; hit rate 12% among 420,000; note: nearly all actives have a fitted effect of over 55% in size
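Chicken DT40 Tdp1-/- cells complemented with human TDP1, 400 cells/well, exposed to compounds plus 20 nM camptothecin for at least 48 h at 37 C; viability read as ATP content by CellTiter-Glo luminescence.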
IL-1B inflam inh = inflammasome signaling inhibition, IL-1 beta readout; activity change, % at 57.5 µM; THP-1 LPS/ATP IL-1B secretion, AlphaLISA, 16 h; hits give low values; hit rate 4.7% among 360,000; in the data active = activity change below about -50%; inconclusive = mostly about -30% to -49%
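Secreted IL-1B measured by AlphaLISA bead assay after 16 h compound exposure of THP-1 cells; compounds (final up to 57.5 uM) added 1 h before LPS (250 ng/mL) and ATP (1.25 mM) stimulation; lower signal means less secretion.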
HT1080 IDH1KD tx = HT-1080 IDH1 knockdown cell toxicity (counter line); Potency, µM (series often up to 46.1 µM), actives largely listed as cytotoxic; hit rate 2% among 360,000; HT-1080 IDH1 knockdown viability, ATP luminescence, 48 h; AID 686971
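HT-1080-IDH1KD cells (IDH1 knocked down), 750/well in RPMI with 5% FBS, treated with compound 48 h at 37 degrees C. Viability by CellTiter-Glo luminescence, normalised to DMSO and no-cell wells; concentration-response curves classed.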
HT1080NT lethal = kills 2HG-producing HT-1080-NT fibrosarcoma cells; HT-1080-NT fibrosarcoma viability, CellTiter-Glo ATP luminescence, 48 h; Potency, µM (doses to about 46.1 µM), most hits filed as cytotoxic; hit rate 1.6% among 360,000; AID 686970;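 note: NT is the 2HG producing partner of a matched IDH1 knockdown line; nearly all actives have a fitted effect of over 55% in size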
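HT-1080-NT; 750 cells/well; 5% FBS RPMI; 48 h compound, 37 degrees C; CellTiter-Glo luminescence; curve fitting and curve-class assignment.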
Numbers stand for hits; - = inactive; ? = inconclusive; . = not tested or not shown. Unless noted, calls come from the whole dose curve; as a rule, active = well fitted curve in the direction sought with a large enough effect; inconclusive = small, poorly fitted or top-dose-only effect, or another doubt; inactive = no such curve, though single readings can be large; an effect the other way counts as inactive or inconclusive.

SMILES	DT40 TDP1 no CPT	DT40 TDP1 CPT	IL-1B inflam inh	HT1080 IDH1KD tx	HT1080NT lethal
CCOc1ccc(-c2nonc2NC(=O)c2oc3cc(C)c(C)cc3c2C)cc1OCC	?	-	.	.	.
COc1cc(/C=C(/C#N)C(=O)NCCCc2ccccc2)ccc1OCC(=O)O	-	-	-	-	-
CN(C)S(=O)(=O)c1cccc(NC(=O)CCc2nc3cc(S(=O)(=O)N4CCOCC4)ccc3n2C)c1	-	?	-	-	-
O=C(NCC(c1cccnc1)N1CCc2ccccc2C1)C(=O)Nc1cccc(Cl)c1 (stereo not drawn)	18µM	21µM	.	.	.
O=C1CC(N2CCC(c3nc4ccccc4s3)CC2)C(=O)N1 (stereo not drawn)	-	-	-	-	-
Cc1nn2c(-c3ccco3)ccnc2c1-c1ccc(F)cc1	-	-	.	.	.
CC(=O)Nc1ccc(NS(=O)(=O)c2cccc3ccccc23)cc1	-	?	-	?	-
Cc1ccc(NC(=O)C2CCN(S(=O)(=O)c3ccc4c(c3)NC(=O)C(C)S4)CC2)c(Cl)c1 (stereo not drawn)	21µM	13µM	?	?	-
Cc1ccc(C)c(N=Nc2nc3ccccc3n2C)c1	3.5µM	5.8µM	-80	7.9µM	4µM
COc1cc2c(cc1OC)C(C)N(C(=O)CCc1c[nH]c3ccccc13)CC2 (stereo not drawn)	?	?	-	?	?
CCOCc1cc(CN2CCCC(CNC(=O)c3ccco3)C2)ccc1OC (stereo not drawn)	-	-	-	-	-
COc1cc2c(cc1OC)-c1cc(Nc3cccc(C)c3)nc(=O)n1CC2	-	?	?	-	-
Cn1c(SCC(=O)N2CCc3ccccc32)nc2cccnc21	20.6µM	16.4µM	-	-	-
CCN1C(=O)c2ccccc2S(=O)c2ccc(C(=O)N3CCN(C(=O)c4ccco4)CC3)cc21 (stereo not drawn)	-	-	-	-	-
Cc1ccc2c(c1)N(C(=O)N1CCC(C(=O)NCc3cccc(Br)c3)CC1)CCO2	20.6µM	?	.	.	.
Cc1cc(C(=O)COC(=O)c2ccc(O)cc2O)c(C)n1-c1ccc(OC(F)F)cc1	7.3µM	21µM	-	-	-
O=C(N/N=C/C(Cl)=C\c1ccccc1)c1ccco1	29.1µM	-	-	-	-
Cc1ccc(C(=O)N2CCCC(CCC(=O)N3CCN(c4ccccn4)CC3)C2)cc1 (stereo not drawn)	?	?	?	-	-
COc1ccccc1NC(C)C(=O)c1c(C)[nH]c2ccccc12 (stereo not drawn)	?	-	.	.	.
Cc1nc2ccccc2n1-c1ccccc1	?	?	-	-	-
Cc1ccc(-c2noc(CNC(=O)COc3cc(C)c(Br)c(C)c3)n2)cc1	-	-	.	.	.
CCCCN(CCCC)S(=O)(=O)c1ccc(N2CCCC2=O)c([N+](=O)[O-])c1	21µM	?	-	-	-
Oc1ccc(C[C@@H]2CNCCN2CC2CCCCC2)cc1	23µM	16µM	-	-	-
Cc1ccc(Cl)cc1NC(=O)C(=O)NCC(c1cccnc1)N1CCc2ccccc21 (stereo not drawn)	13µM	13µM	.	.	.
Nc1[nH]c(C(=O)c2ccccc2)c(-c2ccc(C(F)(F)F)cc2)c1C(=O)NCc1ccc(Cl)cc1Cl	?	?	-	-	-
SMILES	DT40 TDP1 no CPT	DT40 TDP1 CPT	IL-1B inflam inh	HT1080 IDH1KD tx	HT1080NT lethal
CCCOc1ccc(-c2cc(C(F)(F)F)c(C#N)c(SCC(=O)O)n2)cc1	-	-	-71	-	-
CC1CN(C(=O)Nc2ccc(F)cc2F)CC(C)O1 (stereo not drawn)	-	-	-	-	-
O=C(O)CCN1C(=O)c2ccccc2Sc2ncccc21	-	-	-	-	-
CC(=O)Nc1ccc(NC(=O)C2CCCN2S(=O)(=O)c2cccc3nsnc23)cc1 (stereo not drawn)	-	-	-	-	-
COC(=O)N1CCc2c(sc(NC(=O)C3=COCCO3)c2C#N)C1	0.92µM	1.3µM	-	3.7µM	4.6µM
COc1ccc(-c2cc(C(C)=O)c(C)n2CCC(=O)NC2CCCCC2)cc1	?	23µM	.	.	.
O=C(NCc1cccc(C(F)(F)F)c1)N1CCN(C(=O)c2ccccc2)CC1	-	-	-	-	-
COc1ccc(OC)c(CCNC(=O)CS(=O)(=O)Cc2nc(-c3ccc(C)cc3)oc2C)c1	?	?	-	-	-
CCCc1cc(=O)oc2c(C)c(OCC(=O)NCCCN3CCOCC3)ccc12	-	-	-	-	-
CCc1nc2ccc(C(=O)NCCOc3ccc(OC)cc3)cn2c1N(C)C(=O)COc1ccccc1	-	?	-	-	-
CC(C)NC(=O)c1cc(C2CCCCN2C(=O)CCCc2ccccc2)on1 (stereo not drawn)	?	?	-	-	-
Cc1cc(O)ccc1Nc1nc(-c2sc(N)nc2C)cs1	-	-	-	?	-
COc1ccccc1N1CCN(CCCN=C2CC(=O)N(C)C(=O)N2C)CC1	-	-	-	-	-
COCCNC(=O)/C(C#N)=C/c1c(N2CCN(c3ccccc3)CC2)nc2c(C)cccn2c1=O	?	23.1µM	-	-	-
CC(C)C[C@H](NC(=O)c1nc[nH]c1C(=O)N[C@@H](CC(C)C)C(=O)OC(C)(C)C)C(=O)OC(C)(C)C	?	23.1µM	?	?	?
CC1CC(C)CN(CCOCCSc2ccccc2)C1 (stereo not drawn)	16µM	?	-	-	-
Cc1cccc(NC(=O)c2c(C)oc3ncn(CC(C)C)c(=O)c23)n1	9.2µM	10µM	.	.	.
O=C(Nc1ccccc1)N1CCc2c([nH]c3ccccc23)C1C(F)(F)F (stereo not drawn)	?	-	-93	-	?
N#C/C(=C/c1cccc(O)c1)C(=O)NCc1ccc(Cl)cc1	16µM	?	-103	?	?
Cc1ccnc(NC(=O)c2ccccc2NC(=O)c2ccc(Cl)cc2Cl)c1	1.84µM	3.66µM	-	4.61µM	2.91µM
O=C(NS(=O)(=O)c1ccc(NC(=O)C2CCCO2)cc1)c1ccccc1 (stereo not drawn)	-	-	-	-	-
O=C(NCc1cccnc1)/C(=C\c1ccc(-c2ccc(Br)cc2)o1)S(=O)(=O)c1ccccc1	3.3µM	2.9µM	-105	5.8µM	9.2µM
Cc1cccc(NS(=O)(=O)c2ccc(C(=O)N3CCCCCC3)cc2)c1C	23.1µM	?	-	-	-
Clc1ccc(-c2nnc(-c3ccc(Br)cc3)c(N3CCSCC3)n2)cc1	12µM	12µM	-	-	-
CCOC(=O)c1cc(-c2ccccc2)n(CCCC(=O)Nc2ccccc2C)c1C	23µM	?	.	.	.
